Measured values published in PubChem BioAssay (Tox21).
“And” between values parts separate entries of the source, which are not always exact repeats. Equal entries are not always repeated. Results filed as inconclusive are left out. Some compounds were tested as several samples or in several runs, with calls that do not always agree. The source made the active and inactive calls. Unless noted, calls come from the whole dose curve; as a rule, active = well fitted curve in the direction sought with a large enough effect in the repeat runs; inconclusive = weak or mixed curves; inactive = no such curve, though single readings can be large; an effect the other way counts as inactive or inconclusive.

Columns and labels:
[1] = qHTS assay to identify small molecule antagonists of the retinoid acid receptor (RAR) signaling pathway - cell viability counter screen (AID 1159551); note: nearly all actives have a fitted effect of over 35% in size; note: potency is the fitted concentration of half-maximal effect
How it was run: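 Cells (C3RL4) are plated, incubated overnight, dosed with compound in DMSO, then given retinol at 1 uM final. After 6 h at 37 C, CellTiter-Glo is added and luminescence read following 30 min at room temperature.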

[2] = qHTS assay to identify small molecule antagonists of the retinoic acid receptor (RAR) signaling pathway (AID 1159552; note: nearly all actives have a fitted effect of over 50% in size; note: potency is the fitted concentration of half-maximal effect)
How it was run: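 Overnight-plated C3RL4 reporter cells get compound, then retinol to 1 uM final; plates sit 6 hr at 37 C, 5% CO2. A luciferase reagent is added and light output recorded after 30 min at room temperature.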

[3] = target: Luciferin 4-monooxygenase (Photinus pyralis) (UniProt P08659); experiment: qHTS assay to identify small molecule inhibitors of firefly luciferase (AID 1224835); note: nearly all actives have a fitted effect of over 25% in size; note: potency is the fitted concentration of half-maximal effect
Luciferin 4-monooxygenase (Photinus pyralis), sequence (P08659 whole entry, looked up): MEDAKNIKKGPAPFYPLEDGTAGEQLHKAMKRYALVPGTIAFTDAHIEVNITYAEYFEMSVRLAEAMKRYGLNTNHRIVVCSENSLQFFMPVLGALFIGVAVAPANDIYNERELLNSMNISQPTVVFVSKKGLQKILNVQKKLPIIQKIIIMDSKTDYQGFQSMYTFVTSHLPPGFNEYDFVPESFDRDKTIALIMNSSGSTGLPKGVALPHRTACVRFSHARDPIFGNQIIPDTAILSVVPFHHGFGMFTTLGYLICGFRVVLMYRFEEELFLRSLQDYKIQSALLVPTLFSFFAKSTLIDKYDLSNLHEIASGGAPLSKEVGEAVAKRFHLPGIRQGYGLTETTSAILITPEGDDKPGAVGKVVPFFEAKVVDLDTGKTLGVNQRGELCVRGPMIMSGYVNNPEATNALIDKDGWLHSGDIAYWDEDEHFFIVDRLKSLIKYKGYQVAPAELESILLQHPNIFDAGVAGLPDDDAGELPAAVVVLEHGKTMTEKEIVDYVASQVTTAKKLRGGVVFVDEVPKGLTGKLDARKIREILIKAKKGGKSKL
How it was run: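 Biochemical qHTS: compounds run as interplate titrations against purified firefly enzyme, with D-luciferin and ATP each at its KM concentration. Light output recorded by CCD imaging.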

[4] = qHTS assay to identify small molecule antagonists of the constitutive androstane receptor (CAR) signaling pathway - cell viability counter screen (AID 1224837); note: nearly all actives have a fitted effect of over 45% in size; note: potency is the fitted concentration of half-maximal effect
How it was run: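 Viability was measured with CellTiter-Fluor in a HepG2 line carrying stably transfected hCAR and a CYP2B6-2.2kb construct. Cells were exposed for 23 hr at 37 C to 15 compound concentrations with 50 nM CITCO as agonist.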

[5] = target: Nuclear receptor subfamily 1 group I member 3 (Homo sapiens) (UniProt Q14994); experiment: qHTS assay to identify small molecule agonists of the constitutive androstane receptor (CAR) signaling pathway (AID 1224839); note: nearly all actives have a fitted effect of over 15% in size; note: potency is the fitted concentration of half-maximal effect
Nuclear receptor subfamily 1 group I member 3 (Homo sapiens), sequence (Q14994 whole entry, looked up): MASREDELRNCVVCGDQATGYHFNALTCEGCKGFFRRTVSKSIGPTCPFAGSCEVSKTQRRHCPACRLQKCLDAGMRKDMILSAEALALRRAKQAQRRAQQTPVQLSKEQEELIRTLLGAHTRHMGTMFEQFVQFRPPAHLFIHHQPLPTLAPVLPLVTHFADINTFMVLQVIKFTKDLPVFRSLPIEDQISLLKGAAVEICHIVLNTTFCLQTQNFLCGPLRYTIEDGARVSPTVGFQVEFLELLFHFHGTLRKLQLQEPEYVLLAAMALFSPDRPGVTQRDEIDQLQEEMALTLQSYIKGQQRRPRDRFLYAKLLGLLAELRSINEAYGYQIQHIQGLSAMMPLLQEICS
How it was run: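 Stable hCAR/CYP2B6-2.2kb HepG2 line in DMEM with 10% FBS; compounds (15 concentrations) and 0.75 uM PK11195 final, 24 h at 37 C/5% CO2, then ONE-Glo luminescence after 30 min.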

[6] = qHTS assay to identify small molecule antagonists of the estrogen related receptor signaling pathway with the pleiotropic PPARgamma coactivator (PGC) from Tox21 10K library - cell viability counter screen (AID 1224840; active = well fitted cell-killing curve with a large enough effect in the repeat runs, not every such curve was filed as active; note: nearly all actives have a fitted effect of over 40% in size; note: potency is the fitted concentration of half-maximal effect)
How it was run: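 Multiplexed viability counter screen in the PGC/ERR cell line: cells treated with DMSO-dissolved compounds for 17.5 hours at 37 C, then viability measured as CellTiter-Fluor fluorescence.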

[7] = qHTS assay to identify small molecule agonists of the estrogen related receptor signaling pathway with the pleiotropic PPARgamma coactivator (PGC) from Tox21 10K library (AID 1224842); note: nearly all actives have a fitted effect of over 15% in size
How it was run: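 PGC/ERR reporter cell line, 2,000 cells per well, incubated 6 h at 37 C before 23 nL compound in DMSO was added. After 18 h at 37 C, One-Glo luminescence read following 30 min at room temperature.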

[8] = target: Thyrotropin receptor (Homo sapiens) (UniProt P16473); experiment: qHTS assay to identify small molecule agonists of the thyroid stimulating hormone receptor (TSHR) signaling pathway (AID 1224843; calls by dose curve; note: nearly all actives have a fitted effect of over 45% in size)
Thyrotropin receptor (Homo sapiens), sequence (P16473 whole entry, looked up): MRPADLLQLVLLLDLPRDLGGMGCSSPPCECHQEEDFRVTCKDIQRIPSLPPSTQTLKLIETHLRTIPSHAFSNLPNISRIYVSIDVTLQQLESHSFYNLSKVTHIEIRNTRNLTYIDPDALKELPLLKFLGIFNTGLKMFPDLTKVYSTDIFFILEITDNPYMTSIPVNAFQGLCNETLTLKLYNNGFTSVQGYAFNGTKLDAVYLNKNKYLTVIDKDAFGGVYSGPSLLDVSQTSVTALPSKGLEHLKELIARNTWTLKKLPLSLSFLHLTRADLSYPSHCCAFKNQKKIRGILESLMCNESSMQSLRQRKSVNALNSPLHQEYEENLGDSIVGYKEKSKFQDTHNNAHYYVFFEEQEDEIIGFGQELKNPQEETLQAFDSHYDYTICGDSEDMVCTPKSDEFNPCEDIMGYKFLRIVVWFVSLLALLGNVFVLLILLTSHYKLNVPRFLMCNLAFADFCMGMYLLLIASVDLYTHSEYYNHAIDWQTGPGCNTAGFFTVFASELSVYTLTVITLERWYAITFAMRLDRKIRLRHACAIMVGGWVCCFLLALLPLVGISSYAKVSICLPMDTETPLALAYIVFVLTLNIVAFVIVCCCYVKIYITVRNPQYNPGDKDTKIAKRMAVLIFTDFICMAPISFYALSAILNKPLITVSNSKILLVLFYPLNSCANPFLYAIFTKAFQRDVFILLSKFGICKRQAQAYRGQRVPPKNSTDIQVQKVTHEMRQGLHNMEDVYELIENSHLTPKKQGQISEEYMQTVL
How it was run: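 Agonist-mode screen: TSHR HEK293 cells received test chemicals for half an hour at room temperature, then HTRF cAMP detection reagents for one hour prior to fluorescence measurement. Each chemical ran as a 15-concentration series, triplicated.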

[9] = qHTS assay to identify small molecule agonists of the constitutive androstane receptor (CAR) signaling pathway - cell viability counter screen (AID 1224836); note: nearly all actives have a fitted effect of over 45% in size; note: potency is the fitted concentration of half-maximal effect
How it was run: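 Fluorescence from CellTiter-Fluor indicates live cells after 23 h exposure. The human hepatoma line expresses hCAR and a CYP2B6-2.2kb reporter. Incubation medium contains 0.75 uM PK11195 (final).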

[10] = qHTS assay to identify small molecule antagonists of the estrogen related receptor (ERR) signaling pathway from Tox21 library - cell viability counter screen (AID 1224834); note: nearly all actives have a fitted effect of over 30% in size; note: potency is the fitted concentration of half-maximal effect
How it was run: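 ERR cells, 2,000/well; 6 h settle at 37 C/5% CO2; pin-tool compound transfer in DMSO; 17.5 h at 37 C; CellTiter-Fluor, 30 min; fluorescence intensity.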

[11] = target: Nuclear receptor subfamily 1 group I member 3 (Homo sapiens) (UniProt Q14994); experiment: qHTS assay to identify small molecule antagonists of the constitutive androstane receptor (CAR) signaling pathway (AID 1224838);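 note: HepG2 cells stably expressing hCAR with CYP2B6 luciferase reporter stimulated by CITCO; nearly all actives have a fitted effect of over 40% in size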; note: potency is the fitted concentration of half-maximal effect
How it was run: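 Antagonist mode used CITCO at a final 50 nM to activate CAR in human hepatoma HepG2 cells carrying stable hCAR and a 2.2 kb CYP2B6 promoter-luciferase construct. Compounds were tested at 15 concentrations over 24 h, with luminescence as the end point.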

[12] = qHTS assay to identify small molecule antagonists of the estrogen related receptor signaling pathway with the pleiotropic PPARgamma coactivator (PGC) from Tox21 10K library (AID 1224841; call rule not given here; note: actives are mostly falling curves and most rising ones were filed inactive; nearly all actives have a fitted effect of over 50% in size; note: potency is the fitted concentration of half-maximal effect)
How it was run: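 Steps: plate 2,000 PGC/ERR cells per well; incubate 6 h at 37 C with 5% CO2; transfer compounds from DMSO stocks by pin tool; incubate 18 h at 37 C; add One-Glo; measure luminescence 30 min later.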

[13] = qHTS assay to identify small molecule agonists of the retinoic acid receptor (RAR) signaling pathway (AID 1159553)
How it was run: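 Seed C3RL4 reporter cells at 1,000 per well and incubate overnight at 37 C. Add compounds in DMSO, incubate 6 hr. Add luciferase reagent, wait 30 min at room temperature, read luminescence.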

[14] = qHTS assay to identify small molecule antagonists of the estrogen related receptor (ERR) signaling pathway - cell viability counter screen (AID 1224818); note: series mostly up to about 46 µM
How it was run: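 ERR cells, 2,000/well; 6 h settle at 37 C/5% CO2; compound pin transfer (DMSO); 17.5 h at 37 C; CellTiter-Fluor, 30 min, fluorescence read.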

[15] = qHTS assay to identify small molecule agonists of the estrogen related receptor (ERR) signaling pathway (AID 1224820)
How it was run: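 An ERR cell line provided by NTP was seeded at 2,000 cells per well and allowed to settle for 6 h before compounds in DMSO were added. After 18 h at 37 C, luciferase activity was measured by One-Glo luminescence.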

[16] = system: estrogen-related receptor alpha (ERRalpha) with PGC-1alpha coactivator, human; experiment: qHTS assay to identify small molecule antagonists of the estrogen related receptor signaling pathway with the pleiotropic PPARgamma coactivator (PGC) (AID 1224821; calls by dose curve; note: nearly all actives have a fitted effect of over 50% in size; note: potency is the fitted concentration of half-maximal effect)
How it was run: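 A PGC/ERR cell line supplied by NTP is seeded, allowed 6 h at 37 C, and treated with test compounds in DMSO for 18 h. Signal is then measured as luciferase luminescence using One-Glo.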

[17] = qHTS assay to identify small molecule antagonists of the estrogen related receptor signaling pathway with the pleiotropic PPARgamma coactivator (PGC) cell viability counter screen (AID 1224822;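 note: series mostly up to about 46 µM; viability read after 17.5 h compound exposure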)
How it was run: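 Multiplexed viability counter screen run in PGC/ERR cells treated with compounds for 17.5 h at 37 C; live-cell protease signal measured by CellTiter-Fluor fluorescence.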

[18] = qHTS assay to identify small molecule agonists of the estrogen related receptor signaling pathway with the pleiotropic PPARgamma coactivator (PGC) (AID 1224823)
How it was run: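 Compounds dissolved in DMSO are added by pin tool to PGC/ERR cells that have settled for 6 h, and incubation continues 18 h at 37 C. Reporter output is measured as One-Glo luminescence.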

Measured: Potency
% is set by controls: 0 for no effect and ±100 for the full control effect.

C=C(C)C(=O)OCC(O)COc1ccc(C(C)(C)c2ccc(OCC(O)COC(=O)C(=C)C)cc2)cc1 (stereo unspecified)
active: [4] 61.1 µM | [6] 30.6 µM
inactive: [1] | [2] | [3] | [5] | [7] | [8]

c1cc(C(c2ccc(OCC3CO3)cc2)c2ccc(OCC3CO3)cc2)ccc1OCC1CO1 (stereo unspecified)
inactive: [1] | [3] | [9] | [4] | [8]

CCC1=C[C@@H]2CN(C1)Cc1c([nH]c3ccccc13)[C@@](C(=O)OC)(c1cc3c(cc1OC)N(C)[C@H]1[C@@](O)(C(=O)OC)[C@H](OC(C)=O)[C@]4(CC)C=CCN5CC[C@]31[C@@H]54)C2
inactive: [1] | [3] | [5] | [12] | [7]
active: [10] 0.0188 µM | [9] 4.22 µM | [4] 2.37 µM | [11] 0.106 µM

NC(=NCCCCCCN=C(N)/N=C(\N)Nc1ccc(Cl)cc1)/N=C(\N)Nc1ccc(Cl)cc1
active: [10] 54.2 µM [middle of 4 runs] | [6] 54 µM [middle of 4 runs]
inactive: [1] | [3] | [8]
60.8 µM (active) and inactive: [11]

CCC(C)Nc1ccc(NC(C)CC)cc1 (stereo unspecified)
inactive: [5] | [7]
active: [1] 39.3 µM | [3] 40.7 µM | [9] 19.7 µM | [4] 31.2 µM | [11] 27.8 µM | [6] 15.7 µM

CN1CCC(Nc2ncc3ncnc(Nc4ccc(F)c(Cl)c4)c3n2)CC1
active: [10] 26.6 µM
inactive: [1] | [3] | [5] | [12] | [8]

CCCCCCCCS(=O)C(C)Cc1ccc2c(c1)OCO2 (stereo unspecified)
inactive: [1] | [3] | [9] | [4] | [11] | [6] | [8]

Oc1ccc2cc(SSc3ccc4cc(O)ccc4c3)ccc2c1
inactive: [9] | [4] | [11] | [7] | [8]
active: [2] 7.7 µM and 12.2 µM | [10] 61.1 µM

CCCN(CCC)C(=O)C(CCC(=O)OCCCN1CCN(CCOC(=O)Cc2c(C)n(C(=O)c3ccc(Cl)cc3)c3ccc(OC)cc23)CC1)NC(=O)c1ccccc1 (stereo unspecified)
inactive: [1] | [13] | [3] | [11] | [5] | [7] | [8]
active: [10] 23.7 µM | [9] 23.7 µM | [4] 26.6 µM | [12] 29.8 µM

CCN(Cc1cccnc1)C(=O)c1cccc(Cl)c1[C@]1(C)C(=O)N(Cc2ccc(OC)cc2OC)c2ccc(Cl)cc21
active: [10] 28.6 µM
inactive: [1] | [3] | [4] | [11] | [5]

O=C(Nc1ccc(Oc2ccc(Cl)cc2)c(Cl)c1)c1cc(I)cc(I)c1O
inactive: [1] | [13] | [10] | [3] | [9] | [4] | [11] | [5] | [7] | [8]

COc1ccc(-c2ccc3cc(C(=O)O)ccc3c2)cc1C12CC3CC(CC(C3)C1)C2
inactive: [1] | [3] | [9] | [4] | [5] | [6] | [7] | [8]

Cc1cccc(CN2CCN(C(c3ccccc3)c3ccc(Cl)cc3)CC2)c1 (stereo unspecified)
inactive: [1] | [3] | [9] | [4] | [11] | [5] | [6] | [7]

Nc1ccc2c3c(cccc13)-c1ccccc1-2
active: [3] 22.7 µM | [5] 21.9 µM
inactive: [1] | [11] | [8]

N#CSc1ccc(N)c([N+](=O)[O-])c1
active: [2] 17.3 µM | [10] 54.8 µM | [9] 48.9 µM | [4] 43.5 µM | [11] 48.9 µM | [6] 54.8 µM
inactive: [5] | [7]

CCCCCCCCCCCCCC[P+](CCCC)(CCCC)CCCC (tested in a mixture with another compound)
inactive: [3] | [5] | [8]
active: [1] 27.5 µM | [10] 24.5 µM | [9] 19.4 µM | [4] 19.4 µM | [11] 17.3 µM | [6] 17.3 µM

OCc1c[nH]c2ccccc12
active: [5] 30.6 µM | [12] 3.44 µM
not listed: [2] | [3] | [6] | [8] | [10]
inactive: all other assays above

CCCCCCC[N+](CC)(CC)CCCCc1ccc(Cl)cc1
active: [10] 23.7 µM
inactive: [1] | [13] | [3] | [9] | [4] | [11] | [6] | [8]

C[C@@H]1C[C@H]2[C@@H]3CCC4=CC(=O)C=C[C@]4(C)[C@@]3(Cl)[C@@H](O)C[C@]2(C)[C@@]1(OC(=O)c1ccco1)C(=O)CCl
active: [10] 23.7 µM | [12] 23.7 µM
inactive: [1] | [3] | [9] | [4] | [7] | [8]

CCN(CC)CCCC(C)Nc1c2ccc(Cl)cc2nc2ccc(OC)cc12 (stereo unspecified)
active: [16] 16.8 µM | [10] 5.96 µM
inactive: [1] | [14] | [15] | [18] | [3] | [9]

CCOc1ccc2nc3cc(N)ccc3c(N)c2c1
active: [11] 2.66 µM
inactive: [1] | [3] | [9] | [4] | [5] | [8]
